# Reference: PubChem BioAssay AID1022 (Emory University Molecular Libraries Screening Center, 2008)
# Among all 220,000 compounds or so, about 3,300 (1.5%) were called active.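 The calls were made as follows: active = compounds that cut the protein-peptide binding signal by more than 50% relative to plate controls in a single-dose test; inactive = the rest.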 This excerpt belongs to a sample that is enriched for actives.
# Biological target: Induced myeloid leukemia cell differentiation protein Mcl-1 (Homo sapiens) (UniProt Q07820)
# Sequence (Q07820 whole entry, looked up): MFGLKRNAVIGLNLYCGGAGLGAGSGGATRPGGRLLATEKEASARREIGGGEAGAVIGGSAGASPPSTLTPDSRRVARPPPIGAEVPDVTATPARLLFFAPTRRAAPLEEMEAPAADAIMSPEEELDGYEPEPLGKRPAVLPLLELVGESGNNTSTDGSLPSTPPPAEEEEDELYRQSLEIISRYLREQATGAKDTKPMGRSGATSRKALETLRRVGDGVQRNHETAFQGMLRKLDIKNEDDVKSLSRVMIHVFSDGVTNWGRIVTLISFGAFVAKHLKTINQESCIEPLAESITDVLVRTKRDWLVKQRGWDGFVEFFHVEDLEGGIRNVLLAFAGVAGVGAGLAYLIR
# Test: disruptors of Mcl-1 and Noxa BH3 peptide – biochemical, TR-FRET, 1536-well, primary screen (AID 1022);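 also: His-tagged Mcl-1 with rhodamine Noxa BH3 peptide and terbium anti-His antibody; 0% = Mcl-1 plus Noxa peptide wells and 100% = peptide-only wells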
# Settings: TR-FRET Mcl-1/Noxa peptide binding, 2 h; at 21.7 µM; active compounds read high
row,SMILES,inhibition
1,O=C1NC(=O)N(Cc2ccco2)C(=O)/C1=C\c1cccn1CCOc1ccccc1,3.37% (inactive)
2,Cc1cc(/C=C2/C(=O)NC(=O)N(Cc3ccco3)C2=O)c(C)n1-c1ccc(C(=O)O)cc1,27.4% (inactive)
3,COc1cccc(CN2CCCC(C(=O)c3ccccc3SC)C2)c1O (stereo not given),16.2% (inactive)
4,CSc1ccc(C(=O)C2CCCN(Cc3ccn[nH]3)C2)cc1 (stereo not given),16.2% (inactive)
5,Cc1cccc(N2C(=O)NC(=O)/C(=C\c3cnn(-c4ccccc4)c3)C2=O)c1,29.4% (inactive)
6,CCCCC(=O)N/N=C/c1c(O)n(-c2ccccc2)c(=O)[nH]c1=O,-147% (inactive)
7,O=c1[nH]c(=O)n(CCc2ccccc2)c(O)c1/C=N/N1CCOCC1,6.09% (inactive)
8,O=C1NC(=O)N(Cc2ccco2)C(=O)/C1=C\c1ccc(-c2ccc(F)cc2)o1,69.5% (active)
9,Cc1c(C(=O)O)cccc1-n1c(C)cc(/C=C2\C(=O)NC(=O)N(c3ccc4c(c3)OCO4)C2=O)c1C,14.7% (inactive)
10,O=C(O)CCn1cc(C=C2C(=O)NC(=S)NC2=O)c(-c2cccc(Br)c2)n1,93.9% (active)
11,O=C1NC(=O)N(c2ccccc2)C(=O)/C1=C/c1ccc([N+](=O)[O-])s1,45.5% (inactive)
12,CNC(=O)O/N=C(\N)Cc1csc2ccccc12,-19.1% (inactive)
13,COc1cccc(N2C(=O)NC(=O)/C(=C\c3ccc([N+](=O)[O-])s3)C2=O)c1,59.7% (active)
14,O=C1NC(=O)N(CCc2ccc(F)cc2)C(=O)/C1=C/C=C/c1ccccc1,6.31% (inactive)
15,c1cc2c(cc1[C@H]1OC[C@H]3[C@@H]1CO[C@@H]3c1ccc3c(c1)OCO3)OCO2,1.72% (inactive)
16,CCOc1cccc(=NC2CCCCC2)c2c(C)[nH]c(C)c12,23.3% (inactive)
17,O=C1NC(=O)N(c2ccc(F)cc2)C(=O)/C1=C/c1ccc2c(c1)CCCN2Cc1ccccc1,67.7% (active)
18,CN(C)CC1CCCCC1=O (stereo not given),21.8% (inactive)
19,Cc1ccc(-n2c(O)c(C=NCC3CCCO3)c(=O)[nH]c2=O)c(C)c1 (stereo not given),-16.8% (inactive)
20,CCCCCCCCCCCCn1ccc(=N)cc1,2.41% (inactive)
